Measured values as given in PubChem BioAssay.
Activity calls are given as the source filed them.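 Rule for the calls, unless noted: active = compound raises GLP1 secretion from the human gut endocrine cells, with no numeric limit stated; inactive = the rest.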

What was measured:
[1] = Wnt pathway potentiators raising nuclear beta-catenin – imaging, WNT3A-conditioned medium, mouse C2C12, NPC library, primary screen (AID 1117326; in the data active = nuclear beta-catenin stimulation mostly above about 4.2%, no sharp cut-off; inactive = mostly below about 10%; note: reference of the scale not given here); details: stronger effect = higher value
[2] = stimulators of insulin release from INS-1E, primary screen, cell-based, 5 mM glucose, NPC library (AID 1117329;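 active = compound raises insulin release from rat beta cells at 5 mM glucose, no numeric limit stated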; note: reference of the scale not given here); details: rat INS-1E insulin secretion, at 10 µM, stronger effect = higher value
[3] = growth inhibition of GSK3B-pretreated HCT116 cells – cell-based, CellTiter-Glo, 0.2 to 20 µM (AID 1117336;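 active = compounds lowering colon cancer cell viability after pretreatment blocking the GSK3B kinase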); details: HCT116 viability after GSK3B inhibitor, at 20 µM, stronger effect = higher value
[4] = inhibition of endothelial tube formation, primary screen, imaging, VEGF stimulated, CD31 staining, tube area, NPC library (AID 1117340;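 active = compound that reduces growth-factor-driven endothelial tube area in a mixed cell culture, no cutoff stated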); details: VEGF-stimulated ADSC/ECFC co-culture, at 10 µM, stronger effect = higher value
[5] = GLP1 release stimulators, primary, NCI-H716, NPC library (AID 1117341); details: NCI-H716 cells, at 10 µM, stronger effect = higher value; note: reference of the scale not given here
[6] = HCT116 colon cancer cell growth inhibition, primary screen, CellTiter-Glo luminescence, NPC library (AID 1117342;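 active = compounds that lower survival of HCT116 colon cancer cells in the luminescence readout, no numeric limit stated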); details: at 20 µM (top of the series)
[7] = reduced SW480 viability measured with CellTiter-Glo, NPC library, primary (AID 1117343;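 active = compounds that lower viability of the colon cancer cells in the luminescence readout, with no numeric limit stated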); details: CellTiter-Glo luminescence; at 20 µM (top of the series)
[8] = NPC library primary testing for decreased DLD-1 cell viability via CellTiter-Glo (AID 1117346;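 active = compounds that lower survival of DLD-1 colon cancer cells in the luminescence readout, no cutoff given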); details: DLD-1 viability, CellTiter-Glo luminescence; at 20 µM (top of the series)

| Structure (SMILES) | nuclear beta-catenin stimulation ([1]; at 10 µM) | nuclear beta-catenin stimulation ([1]; stimulation, at 2 µM) [%] | insulin secretion stimulation [2] | viability decrease [3] | tube area decrease [4] | GLP1 secretion stimulation [5] | inhibition of viability [6] | viability decrease (inhibition) [7] | viability decrease (inhibition) [8] |
| --- | --- | --- | --- | --- | --- | --- | --- | --- | --- |
| CC(Cc1ccc2c(c1)OCO2)NCC(O)c1ccc(O)c(O)c1 (centres undefined) | 2.6% (inactive) | -0.2 | 2.9% (inactive) | 38.3% (inactive) | 21.3% (inactive) | -2% (inactive) | 25.8% (inactive) | 40.4% (inactive) | 14.6% (inactive) |
| O=C(O)c1cc(Oc2ccc(C(F)(F)F)cc2Cl)ccc1[N+](=O)[O-] | 1.4% (inactive) | 0.5 | 4.1% (inactive) | -10.9% (inactive) | 0.3% (inactive) | 3.1% (inactive) | 9.4% (inactive) | -9.4% (inactive) | -3.5% (inactive) |
| CCN(CC)CCOC(=O)C(C)(c1ccccc1)c1ccccc1 | 1.1% (inactive) | 0.8 | 27.8% (active) | 36.8% (inactive) | 0.6% (inactive) | 8.1% (inactive) | 49.8% (inactive) | 22.2% (inactive) | 17.9% (inactive) |
| CC(C)C(Br)C(=O)NC(N)=O (centres undefined) | 0.6% (inactive) | 1 | -0.4% (inactive) | -0.05% (inactive) | 1.7% (inactive) | -0.8% (inactive) | -3% (inactive) | 4.9% (inactive) | 1% (inactive) |
| CN1C2CCC(C)(C)C1CC(OC(=O)C(O)(c1cccs1)c1cccs1)C2 (centres undefined) | -1.7% (inactive) | -0.6 | 5.6% (inactive) | 8% (inactive) | 4.7% (inactive) | -0.7% (inactive) | 27.8% (inactive) | 37.2% (inactive) | 27.7% (inactive) |
| CCC1(c2ccccc2)C(=O)N(COC)C(=O)N(COC)C1=O | 0.6% (inactive) | 0.4 | 0.35% (inactive) | 83.5% (active) | 4% (inactive) | 1.4% (inactive) | 96.3% (active) | 89.5% (active) | 62.9% (active) |
| CCN(CCO)CCn1c(Cc2ccccc2)nc2c1c(=O)n(C)c(=O)n2C | -2% (inactive) | 0 | 3% (inactive) | -6% (inactive) | 4.3% (inactive) | -5.3% (inactive) | 6.4% (inactive) | 15.1% (inactive) | 4.2% (inactive) |
| Nc1ccc(N)cc1 | -0.1% (inactive) | 0.8 | -3.1% (inactive) | -2.35% (inactive) | -29.4% (inactive) | 4.2% (inactive) | 51% (active) | 84.1% (active) | -15.2% (inactive) |
| c1cc2c(c(N3CCNCC3)c1)OCCO2 | -1.4% (inactive) | 0.7 | 1.8% (inactive) | -14.9% (inactive) | -9.4% (inactive) | -2.6% (inactive) | 3.6% (inactive) | 3.4% (active) | -7.5% (inactive) |
| CCN(Cc1ccc(Cl)nc1)/C(=C/[N+](=O)[O-])NC | -0.1% (inactive) | 1.1 | 3.5% (inactive) | 3.9% (inactive) | -21.3% (inactive) | -4.7% (inactive) | -3.27% (inactive) | 13.3% (inactive) | 4.5% (inactive) |
| Nc1ccccc1C(=O)O | 1.8% (inactive) | 1.3 | 0.9% (inactive) | -0.1% (inactive) | -2.6% (inactive) | 1.1% (inactive) | 6.4% (inactive) | 11.5% (inactive) | -8.85% (inactive) |
| C1CN(P2(N3CC3)=NP(N3CC3)(N3CC3)=NP(N3CC3)(N3CC3)=N2)CCO1 (centres undefined) | -0.2% (inactive) | 0.7 | 2.5% (inactive) | 8.1% (inactive) | 86.7% (active) | -5.1% (inactive) | 30.4% (inactive) | 17.7% (active) | 5.5% (inactive) |
| CC(Cc1ccccc1)N(C)Cc1ccco1 (centres undefined) | -0.5% (inactive) | 0.7 | 2.3% (inactive) | -12.2% (inactive) | 25.5% (inactive) | 0.1% (inactive) | 8.5% (inactive) | 4.3% (inactive) | -1.8% (inactive) |
| O=c1[nH]c2cc(Cl)ccc2n1C1CCNCC1 | 9.1% (inactive) | 19.6 | 3.8% (inactive) | 1.8% (inactive) | -3.4% (inactive) | 10.2% (inactive) | 29.9% (inactive) | 10.3% (inactive) | 12.5% (inactive) |
| Oc1ccccc1-c1ccccc1 | 0.6% (inactive) | -0.1 | -2.4% (inactive) | -2.35% (inactive) | -3.5% (inactive) | -1.2% (inactive) | -18.2% (inactive) | 15.3% (inactive) | 8.7% (inactive) |
| CCCN(CCC)C(=O)Cc1c(-c2ccc(Cl)cc2)nc2ccc(Cl)cn12 | -2% (inactive) | -0.8 | 11.7% (inactive) | 10.8% (inactive) | -7.3% (inactive) | -2.3% (inactive) | 49.5% (inactive) | 18% (inactive) | 27.1% (inactive) |

| Structure (SMILES) | nuclear beta-catenin stimulation ([1]; at 10 µM) | nuclear beta-catenin stimulation ([1]; stimulation, at 2 µM) [%] | insulin secretion stimulation [2] | viability decrease [3] | tube area decrease [4] | GLP1 secretion stimulation [5] | inhibition of viability [6] | viability decrease (inhibition) [7] | viability decrease (inhibition) [8] |
| --- | --- | --- | --- | --- | --- | --- | --- | --- | --- |
| O=C(Nc1ccc(Br)cc1)c1cc(Br)cc(Br)c1O | 28.9% (inactive) | 0.4 | -3% (inactive) | 98% (active) | 108% (active) | -3.5% (inactive) | 98.2% (active) | 94.4% (active) | 100% (active) |
| O=C(O)COc1ccccc1 | 1.6% (inactive) | 0.3 | -2.7% (inactive) | -4.9% (inactive) | -5.1% (inactive) | 0.4% (inactive) | -0.7% (inactive) | -15.1% (inactive) | -15.4% (inactive) |
| N[C@@H](Cc1ccc(Oc2cc(I)c(O)c(I)c2)c(I)c1)C(=O)O | 0.6% (inactive) | -0.5 | 2.2% (inactive) | 48.2% (inactive) | 34.7% (inactive) | -3.9% (inactive) | 39.6% (inactive) | 36.1% (inactive) | -13.1% (inactive) |
| CCCOC(=O)c1cncn1C(C)c1ccccc1 (centres undefined) | 3.6% (inactive) | 0.7 | 4.8% (inactive) | -12.2% (inactive) | -7.5% (inactive) | 1.9% (inactive) | 11% (inactive) | -24.3% (inactive) | 18.7% (inactive) |
| COc1ccc2c(C(=O)c3ccc(Cl)cc3)c(C)n(CC(=O)O)c2c1 | -0.1% (inactive) | -0.8 | 1.05% (inactive) | 13.7% (inactive) | -18.1% (inactive) | -0.1% (inactive) | 8% (inactive) | 22.3% (inactive) | -3.8% (inactive) |
| Cc1ccc2c(c1)C1CN(C)CCC1N2 (centres undefined) | -0.3% (inactive) | 0.7 | -0.9% (inactive) | 1.05% (inactive) | -17.5% (inactive) | 6.1% (inactive) | 5.2% (inactive) | 22.4% (inactive) | 0.7% (inactive) |
| COC(=O)c1cncn1C(C)c1ccccc1 (centres undefined) | -0.2% (inactive) | 0.1 | 1% (inactive) | 1.8% (inactive) | -14.8% (inactive) | 1.6% (inactive) | -8.6% (inactive) | 24.4% (inactive) | 20.5% (inactive) |
| C[C@]12CC[C@H]3[C@@H](CCC4=CC(=O)CC[C@@]43C)[C@@H]1CC[C@@H]2C(=O)O | 0.7% (inactive) | 0.3 | 0.2% (inactive) | 3.5% (inactive) | 8.1% (inactive) | -3.2% (inactive) | 5.9% (inactive) | -1.3% (inactive) | 2.4% (inactive) |
| O=C(O)CCCCCCNC1c2ccccc2CCc2ccccc21 | -0.3% (inactive) | -1.4 | -0.2% (inactive) | -7.3% (inactive) | -4.7% (inactive) | 0.3% (inactive) | -9.4% (inactive) | 13.9% (inactive) | -13.1% (inactive) |
| C1CCC(NC2CCCCC2)CC1 | 1.5% (inactive) | 2 | 1.3% (inactive) | -4.15% (inactive) | -1.6% (inactive) | 0.1% (inactive) | 7.9% (inactive) | -22% (inactive) | -4.45% (inactive) |
| CNC(=O)Oc1cccc2ccccc12 | 7.6% (inactive) | 0.4 | 1.3% (inactive) | 0.5% (inactive) | 41.9% (active) | -5.4% (inactive) | 5% (inactive) | 114% (active) | 16.3% (inactive) |
| Nc1ccccc1 | 0.6% (inactive) | 2 | -2.4% (inactive) | 4.9% (inactive) | -9.5% (inactive) | 1.1% (inactive) | -9.9% (inactive) | 59.6% (active) | 26.8% (inactive) |
| Oc1ccc2[nH]cc(CCCCN3CC=C(c4ccccc4)CC3)c2c1 | 12.1% (inactive) | 4 | 1.8% (inactive) | 81.3% (active) | 76.6% (active) | 5.1% (inactive) | 85% (active) | 102% (active) | 81.4% (active) |
| CN1C(=S)CN=C(c2ccccc2)c2cc(Cl)ccc21 | -0.4% (inactive) | 3.4 | 1.75% (inactive) | 65.8% (active) | 6.8% (inactive) | 1.6% (inactive) | 50.3% (active) | 77.5% (active) | 32.7% (inactive) |
| S=C(SSC(=S)N1CCCCC1)N1CCCCC1 | 1.8% (inactive) | 0.4 | -2.6% (inactive) | -2.9% (inactive) | 8.9% (inactive) | -2.3% (inactive) | -14.8% (inactive) | 13.2% (inactive) | -3.5% (inactive) |
